In PubChem BioAssay AID1159580 (chemical genetic matrix, 2015):
Hit rate of the full screen: of about 5,500 compounds, about 2,000 (36%) were called active. About 18% were inconclusive and are not listed. No stated cut-off is given here; in the data, active means normalized growth mostly below about 0.91 (no sharp cut-off); inconclusive means no clear call, values can overlap the other calls; inactive means mostly above about 0.92. The list shows a part of the results.

Test: chemical genetic growth profiling, strain panel (AID 1159580);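 further: tested at 20 µM; growth read once vehicle control cultures reached saturation at 30 °C; 1 = growth at the plate median or of vehicle wells; lower values mean less growth of the strain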
Details: S. cerevisiae deletion strains, growth OD
[1] = locus YAR019C, strain CDC15, hits give low values
[2] = locus YBL105C, strain PKC1, hits give low values
[3] = locus YBR135W, strain CKS1, hits give low values
[4] = locus YBR136W, strain MEC1, hits give low values
[5] = locus YBR160W, strain CDC28, hits give low values
[6] = locus YDL017W, strain CDC7, hits give low values
[7] = locus YDL028C, strain MPS1, hits give low values
[8] = locus YDL101C, strain DUN1, hits give low values
[9] = locus YDL108W, strain KIN28, hits give low values
[10] = locus YDL132W, strain cdc53, hits give low values
[11] = locus YDL214C, strain PRR2, hits give low values
[12] = locus YDR052C, strain DBF4, hits give low values
[13] = locus YDR054C, strain cdc34, hits give low values
[14] = locus YDR226W, strain ADK1, hits give low values
[15] = locus YDR477W, strain SNF1, hits give low values
[16] = locus YER123W, strain YCK3, hits give low values
[17] = locus YER133W, strain GLC7, hits give low values
[18] = locus YFL009W, strain cdc4, hits give low values
[19] = locus YFL029C, strain CAK1, hits give low values
[20] = locus YFR003C, strain YPI1, hits give low values
[21] = locus YFR019W, strain FAB1, hits give low values
[22] = locus YFR028C, strain CDC14, hits give low values
[23] = locus YGR040W, strain KSS1, hits give low values
[24] = locus YGR052W, strain FMP48, hits give low values
[25] = locus YGR092W, strain DBF2, hits give low values
[26] = locus YHR030C, strain SLT2, hits give low values
[27] = locus YHR079C, strain IRE1, hits give low values
[28] = locus YHR082C, strain KSP1, hits give low values
[29] = locus YHR205W, strain SCH9, hits give low values
[30] = locus YIL147C, strain SLN1, hits give low values
[31] = locus YJL095W, strain BCK1, hits give low values
[32] = locus YJL128C, strain PBS2, hits give low values
[33] = locus YJL157C, strain FAR1, hits give low values
[34] = locus YJR016C, strain ILV3, hits give low values
[35] = locus YJR066W, strain TOR1 (second series), hits give low values
[36] = locus YJR066W, strain TOR1, hits give low values
[37] = locus YKL048C, strain ELM1, hits give low values
[38] = locus YKL067W, strain YNK1, hits give low values
[39] = locus YKL101W, strain HSL1, hits give low values
[40] = locus YKL193C, strain SDS22, hits give low values
[41] = locus YKL203C, strain TOR2, hits give low values
[42] = locus YLR113W, strain HOG1, hits give low values
[43] = locus YLR133W, strain CKI1, hits give low values
[44] = locus YLR403W, strain SFP1, hits give low values
[45] = locus YML070W, strain DAK1, hits give low values
[46] = locus YMR001C, strain CDC5, hits give low values
[47] = locus YMR205C, strain PFK2 (second series), hits give low values
[48] = locus YMR277W, strain FCP1, hits give low values
[49] = locus YNL006W, strain LST8, hits give low values
[50] = locus YNL020C, strain ARK1, hits give low values
[51] = locus YNL161W, strain CBK1, hits give low values
[52] = locus YNL183C, strain NPR1, hits give low values
[53] = locus YNL207W, strain RIO2, hits give low values
[54] = locus YNL222W, strain SSU72, hits give low values
[55] = locus YNL307C, strain MCK1 (second series), hits give low values
[56] = locus YOL078W, strain AVO1, hits give low values
[57] = locus YOL136C, strain PFK27, hits give low values
[58] = locus YOR061W, strain CKA2, hits give low values
[59] = locus YOR119C, strain RIO1, hits give low values
[60] = locus YOR231W, strain MKK1, hits give low values
[61] = locus YOR329C, strain SCD5, hits give low values
[62] = locus YPL031C, strain PHO85, hits give low values
[63] = locus YPL153C, strain RAD53, hits give low values
[64] = locus YPL204W, strain HRR25, hits give low values
[65] = locus YPL209C, strain IPL1, hits give low values
[66] = locus YPL256C, strain CLN2, hits give low values
[67] = locus YPR025C, strain CCL1, hits give low values
[68] = locus YPR106W, strain ISR1, hits give low values
[69] = locus YPR111W, strain DBF20, hits give low values
[70] = strain NNK1, hits give low values
[71] = strain TSCII, hits give low values

Measured: normalized growth

FC(F)(F)c1ccc(C2Sc3ccccc3N=C3c4ccccc4CC32)cc1 (configuration not stated)
inactive: [1] 1.01 | [2] 1.03 | [3] 1.01 | [4] 1 | [5] 1.02 | [6] 1.01 | [7] 0.996 | [8] 1 | [9] 0.994 | [10] 1.02 | [11] 1.02 | [12] 1.01 | [13] 1.02 | [14] 0.996 | [15] 1.03 | [16] 0.96 | [17] 1 | [18] 1.01 | [19] 1 | [20] 1.02 | [21] 0.985 | [22] 1.01 | [23] 1.02 | [24] 1.04 | [25] 0.979 | [26] 0.97 | [27] 1.01 | [28] 1.01 | [29] 0.953 | [30] 1 | [31] 0.985 | [32] 0.973 | [33] 1.02 | [34] 1.02 | [35] 0.999 | [36] 0.993 | [37] 0.984 | [38] 1 | [39] 1.04 | [40] 1.01 | [41] 1.1 | [42] 0.87 | [43] 0.987 | [44] 0.991 | [45] 0.981 | [46] 1.02 | [47] 0.995 | [48] 1.02 | [49] 1 | [50] 1.01 | [51] 1.03 | [52] 0.969 | [53] 1.02 | [54] 1.01 | [55] 0.937 | [56] 0.998 | [57] 0.993 | [58] 0.993 | [59] 1.02 | [60] 1 | [61] 1.03 | [62] 1.06 | [63] 1.03 | [64] 1.01 | [65] 1.02 | [66] 0.951 | [67] 1.02 | [68] 0.996 | [69] 0.985 | [70] 1.01 | [71] 1.02

N#C/C(=C\c1ccc(C(F)(F)F)cc1)c1ccc(O)cc1
active: [11] 0.478 | [15] 0.497 | [16] 0.508 | [17] 0.492 | [21] 0.647 | [23] 0.53 | [24] 0.5 | [25] 0.365 | [26] 0.308 | [27] 0.334 | [28] 0.492 | [29] 0.359 | [31] 0.464 | [33] 0.47 | [35] 0.29 | [36] 0.435 | [37] 0.411 | [38] 0.525 | [39] 0.465 | [41] 0.428 | [42] 0.431 | [43] 0.498 | [44] 0.445 | [45] 0.535 | [47] 0.54 | [50] 0.45 | [52] 0.467 | [55] 0.395 | [57] 0.492 | [58] 0.43 | [59] 0.498 | [60] 0.469 | [62] 0.421 | [63] 0.444 | [64] 0.453 | [66] 0.427
inactive: [1] 0.969 | [2] 0.968 | [3] 0.965 | [4] 0.97 | [5] 0.976 | [6] 0.966 | [7] 0.976 | [8] 0.979 | [9] 0.972 | [10] 0.973 | [12] 0.988 | [13] 0.96 | [14] 0.969 | [18] 0.967 | [19] 0.978 | [20] 0.971 | [22] 0.964 | [30] 0.974 | [32] 0.913 | [34] 0.974 | [40] 0.972 | [46] 0.96 | [48] 0.963 | [49] 0.959 | [51] 0.967 | [53] 0.961 | [54] 0.964 | [56] 0.973 | [61] 0.962 | [65] 0.965 | [67] 0.971 | [68] 0.965 | [69] 0.953 | [70] 0.95 | [71] 0.967
